About 83,000 compounds went through this panel and 20% of them were active in at least one assay; those are over-represented in the sample as a whole.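 Method: cells in 96-well plates; compound added at one concentration; 48 h incubation; percent growth measured; values under 10 scored active.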 A number with no mark means an inactive call. Activity calls are given as the source filed them.
Assays:
Assay in all cases: NCI-60 one-dose screen, 48 h (100 = growth as untreated, 0 = no growth, -100 = all killed)
Details in all cases: 10 µM unless noted
EKVX NSCLC = system: EKVX NSCLC
SN12C renal = system: SN12C renal
UO-31 renal = system: UO-31 renal
TK-10 renal = system: TK-10 renal
ACHN renal = system: ACHN renal
CAKI-1 renal = system: CAKI-1 renal
A498 renal = system: A498 renal
CCRF-CEM leukemia = system: CCRF-CEM leukemia
MOLT-4 leukemia = system: MOLT-4 leukemia
RPMI-8226 leukemia = system: RPMI-8226 leukemia
OVCAR-8 ovarian = system: OVCAR-8 ovarian
OVCAR-5 ovarian = system: OVCAR-5 ovarian
OVCAR-4 ovarian = system: OVCAR-4 ovarian
SK-OV-3 ovarian = system: SK-OV-3 ovarian
IGROV1 ovarian = system: IGROV1 ovarian
OVCAR-3 ovarian = system: OVCAR-3 ovarian
HS 578T breast = system: HS 578T breast
NCI/ADR-RES ovarian = system: NCI/ADR-RES ovarian
T-47D breast = system: T-47D breast
SR leukemia = system: SR leukemia

SMILES | growth (EKVX NSCLC) | growth (SN12C renal) | growth (UO-31 renal) | growth (TK-10 renal) | growth (ACHN renal) | growth (CAKI-1 renal) | growth (A498 renal) | growth (CCRF-CEM leukemia) | growth (MOLT-4 leukemia) | growth (RPMI-8226 leukemia) | growth (OVCAR-8 ovarian) | growth (OVCAR-5 ovarian) | growth (OVCAR-4 ovarian) | growth (SK-OV-3 ovarian) | growth (IGROV1 ovarian) | growth (OVCAR-3 ovarian) | growth (HS 578T breast) | growth (NCI/ADR-RES ovarian) | growth (T-47D breast) | growth (SR leukemia) [%]
COC(=O)CCC1=C(C)/C(=C/c2[nH]c(-c3ccc[nH]3)cc2OC)N=C1C | 46.4% | 34.8% | -50.9% (active) | 28.1% | 8.35% (active) | 11.1% | 66.8% | -23.6% (active) | -28.3% (active) | -57% (active) | 10% | 35% | 23.4% | 40% | 25.9% | -56.9% (active) | 1.28% (active) | 14.8% | -36% (active) | –
CCCCCCCC1(C)NC(=O)NC1=O (stereo unspecified) | 105% | 109% | 93.8% | 132% | 101% | 105% | 103% | 94.2% | 106% | – | 104% | 163% | 105% | 114% | – | 115% | 114% | 138% | 123% | 96.9
O=C(C(Br)Br)C(Br)C(Br)c1ccccc1 (stereo unspecified) | 117% | 93.7% | 17.8% | 27.7% | 6.67% (active) | 72.7% | 101% | 14.8% | 27.7% | 78.1% | 88% | 108% | 43.1% | 116% | 84.3% | 1.96% (active) | 104% | 94.5% | 49.7% | –
O=C(OC[C@H]1O[C@H](OC(=O)c2cc(O)c(O)c(OC(=O)c3cc(O)c(O)c(O)c3)c2)[C@H](OC(=O)c2cc(O)c(O)c(OC(=O)c3cc(O)c(O)c(O)c3)c2)[C@@H](OC(=O)c2cc(O)c(O)c(OC(=O)c3cc(O)c(O)c(O)c3)c2)[C@@H]1OC(=O)c1cc(O)c(O)c(OC(=O)c2cc(O)c(O)c(O)c2)c1)c1cc(O)c(O)c(OC(=O)c2cc(O)c(O)c(O)c2)c1 | 37.4% | 31.6% | 22.1% | 43.4% | 24.6% | 19.6% | 35.6% | 24% | 26.3% | 34.9% | 30.2% | 48.3% | 37.8% | 49.8% | 29.8% | 13.8% | 66.1% | 9.15% (active) | 33.2% | –
Oc1ccccc1/C=N\Nc1ccccc1 | 72.8% | 44.9% | 15.5% | 110% | 27.2% | 10.8% | 82.5% | 17.8% | 35.3% | 43.7% | 52% | 55.5% | 84% | 108% | 57.3% | 79.1% | 80.8% | 44.1% | 44.5% | –
Fc1ccc([C@@H]2CCNC[C@H]2COc2ccc3c(c2)OCO3)cc1 | 77.3% | 58.6% | 40.4% | 58.4% | 67% | 67% | 86.1% | 60.6% | 68.3% | 32.9% | 95.9% | 73.5% | 90% | 90.8% | 72% | 81.3% | 82.8% | 86.3% | 63.7% | –
COc1cc2cn3c4ccc(O)cc4nc(N)c3c2cc1OC | 48.7% | 18.6% | 1.49% (active) | 50.4% | -3.69% (active) | -4.04% (active) | -14.4% (active) | 21.1% | 8.22% (active) | 19.9% | 29.6% | 45.3% | 38.7% | 27.2% | 33.9% | 1.25% (active) | – | 42.4% | 12.5% | –
COc1c(C)c2c(c(O)c1C/C=C(\C)CCC(=O)OCCN1CCOCC1)C(=O)OC2 | 46% | 24.1% | 15.4% | 27.1% | 27% | 5.19% (active) | 30% | 18.6% | 24.4% | 16% | 16.9% | 36.8% | – | 31.4% | 13% | 36.1% | 50.4% | 21.5% | 29.3% | –
Cn1cc(-c2csc(-c3cn(C)c4ncccc34)n2)c2cc(F)cnc21 | 77.7% | 88.9% | 99.1% | 104% | 94.4% | 66% | 72.9% | 67.4% | 80.1% | 70.1% | 80.8% | 91.3% | 93.5% | 107% | 84% | 108% | – | 46.9% | 52.2% | –
CCCCCCCCCCC[C@@H](C[C@H]1OC(=O)[C@H]1CCCCCC)OC(=O)[C@@H](CC(C)C)NC=O | 95.6% | 43.9% | 19% | 94.7% | 62.7% | 54.7% | 84.5% | 27.6% | 13.1% | 0.857% (active) | 62.9% | 94.4% | – | 88.1% | 60.3% | 69% | 53.6% | 37.5% | 76.5% | –
O=c1c(O)cccn1CCCNCCCN(CCCn1cccc(O)c1=O)CCCn1cccc(O)c1=O | 93% | 87% | 104% | 108% | 101% | 103% | 129% | 147% | 160% | 131% | 114% | 94.7% | 101% | 97.3% | – | 103% | 120% | 101% | 101% | –
c1cncc(CNc2ccccc2-c2nnc(Nc3ccc4c(c3)OCO4)o2)c1 | 35.3% | 28.8% | 40.7% | 50% | 32.2% | 9.02% (active) | -0.133% (active) | 19% | 18.6% | 27.5% | 26.1% | 25.2% | 36.3% | -3.15% (active) | 25.2% | -22% (active) | 35.4% | 19.4% | 43.5% | –
CCOC(=O)C1=C(COCCN)NC(C)=C(C(=O)OC)C1c1ccccc1Cl (stereo unspecified) | 83.9% | 75.9% | 45.4% | 67.8% | 43.8% | 64.5% | 62.4% | 66.2% | 67% | 45.9% | 82% | 74.7% | 78.9% | 94.2% | 73.6% | – | 80.3% | 80% | 51.7% | –
Cn1cc(-c2csc(-c3cn(C)c4ncccc34)n2)c2cccnc21 | 86.6% | 93.1% | 91.9% | 92.2% | 99.7% | 83.3% | 76.1% | 87.3% | 95.7% | 87.5% | 93.7% | 90.2% | 100% | 123% | 111% | 112% | – | 91.1% | 101% | –
O=C1c2nsnc2C(=O)c2c(F)c(F)c(F)c(F)c21 | -13.9% (active) | -94.8% (active) | -86.9% (active) | -98.9% (active) | -97.3% (active) | -75.9% (active) | 10.1% | 6.36% (active) | -26.6% (active) | -1.71% (active) | -38.6% (active) | -73.8% (active) | -99.5% (active) | 32.4% | -22.9% (active) | -90.1% (active) | – | -17.1% (active) | -38.9% (active) | –

From PubChem BioAssay (NCI)
